Assay outcomes (PubChem BioAssay)
Only some compounds are listed: those with a hit (about 21% of all), similar ones and a draw of the others.
Cycloheximide cs: Cycloheximide Counterscreen for Small Molecule Inhibitors of Shiga Toxin | max response, % | cell reporter, cycloheximide protein synthesis inhibition counterscreen | AID 2314, 2010 | 12% of 300,000 active; in the data active means max response mostly above about 13%, no sharp cut-off; inactive means mostly below about 14%; further: read at 38.3 µM for the half of the compounds with a filed dose
Pf growth 48h: Primary qHTS for delayed death inhibitors of the malarial parasite plastid, 48 hour incubation; 5.9% of 310,000 active; Potency, µM (highest dose often 28.7 µM), hits mostly inhibitors; AID 504832, 2011; P. falciparum luciferase growth in erythrocytes, 48 h
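Firefly luciferase activity from engineered P. falciparum reports growth; inhibitors lower the luminescent signal. Cultures contained 2% hematocrit erythrocytes at 0.1% final parasitemia.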
Pf growth 96h: Primary qHTS for delayed death inhibitors of the malarial parasite plastid, 96 hour incubation | AID 504834, 2011 | Potency, µM (highest dose often 28.7 µM), most hits filed as inhibitors | P. falciparum luciferase reporter growth, 96 h | 6.9% of 320,000 active
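Readout is luminescence from an integrated firefly luciferase in P. falciparum. Red cells, 2% hematocrit and 0.05% parasitemia final, were cultured with compound through two parasite generations (96 hours) at 37 C, 5% CO2.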
NS1 function inh: qHTS Assay for Inhibitors of Influenza NS1 Protein Function. Potency, µM (highest dose often 46.1 µM). 0.4% of 270,000 active. AID 2326, 2010; calls by dose curve; further: actives are rising curves; nearly all actives have a fitted effect of over 50% in size
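Recovery from NS1-induced slow growth read by OD600 in budding yeast switched to galactose assay medium (pH 6.0, -URA) at 1:100 dilution. Compound 23 nl per well; the matching strain lacking NS1 serves as control.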
Shiga inhibitor: A qHTS for Small Molecule Inhibitors of Shiga Toxin | 9.2% of 290,000 active | Vero cells, Shiga toxin protein synthesis inhibition reporter | inhibition, % at 38.7 µM | AID 2315, 2010; in the data active means inhibition mostly above about 28%, no sharp cut-off; inactive means mostly below about 43%
Numbers stand for hits; – = inactive; ? = inconclusive; · = no result given; [ ] = remark or other dose. Unless noted, the call rests on the fitted dose curve; in most records, active means well fitted inhibition curve with a large enough effect; inconclusive means small, poorly fitted or top-dose-only effect, or another doubt; inactive means no such curve, though single readings can be large or run the other way.

SMILES | Cycloheximide cs | Pf growth 48h | Pf growth 96h | NS1 function inh | Shiga inhibitor
CCOC(=O)[C@@H]1[C@H]2COc3ccccc3[C@@H]2N2C(=O)N(c3ccc(Cl)cc3)C(=O)[C@]12C | – | – | – | – | –
Cc1ccc(CN2CCC(n3nccc3NC(=O)c3ccccc3C)CC2)o1 | – | – | 2.1µM | – | –
O=C(Nc1ccccc1)OC1CCC2CC1CCC2OC(=O)Nc1ccccc1 (stereo not drawn) | – | ? | ? | ? | –
CC(Oc1ccc2c3c(c(=O)oc2c1)CCCC3)C(=O)NCC(O)c1ccccc1 (stereo not drawn) | – | – | – | – | –
Cc1ccc(C)c2sc(NC(=O)c3ccc(N4CCCCC4)c([N+](=O)[O-])c3)nc12 | – | 2.6µM | ? | – | –
COc1ccc(-c2nnc(SCC(=O)c3ccc[nH]3)n2-c2ccccc2)cc1 | 33.9 | – | ? | – | 81.5
Cc1ccc(Cl)cc1NC(=O)[C@@H]1CCC(=O)N1C1OC(=O)c2ccccc21 (stereo partly drawn) | – | ? | ? | – | –
O=C(NC(=S)Nc1cccnc1Cl)c1ccco1 | 21 | – | – | · | 55
CC(=O)C1C(=O)c2c(cccc2[N+](=O)[O-])C1=Nc1ccc(S(N)(=O)=O)cc1 (stereo not drawn) | 30 | – | – | – | –
COc1cc(/C=C2\C(=N)N3N=C(S(C)(=O)=O)SC3=NC2=O)ccc1OS(=O)(=O)c1ccc(C)cc1 | 23.8 | – | ? | – | –
CCCOc1ccc(/C=C2\SC(=S)N(CC3CCCO3)C2=O)cc1 (stereo not drawn) | – | – | – | – | –
Cc1ccc2nc(Cl)c(/C=C/C(=O)c3ccco3)cc2c1 | 57 | – | – | – | 81
CCCCN1C2=NCCCN2c2ccccc21 | – | ? | 10.4µM | – | –
COC(=O)c1cc(NC(=O)c2cc(-c3ccc(C(F)(F)F)cc3)oc2C(F)(F)F)ccc1N1CCOCC1 | – | 2.1µM | 1.5µM | ? | –
COC(=O)c1cccc(Cn2c(Cl)c(/C=N/NC(=O)c3ccccc3Cl)sc2=O)c1 | – | ? | 4.7µM | – | –
COC(=O)c1cc(S(=O)(=O)Nc2cc(OC)cc(OC)c2)c[nH]1 | – | – | ? | – | –
COc1ccc(S(=O)(=O)N(CC(=O)Nc2ccc(S(=O)(=O)N3CCOCC3)cc2)Cc2ccc(F)cc2)cc1 | – | 15µM | ? | – | –
CCC(NC(=O)C1C2C=CC(C2)C1C(=O)O)c1ccc(C)cc1 (stereo not drawn) | – | – | ? | – | –
CCOC(=O)[C@H]1[C@H]2COc3cc(OC)ccc3[C@@H]2N2C(=O)c3cc(OC)ccc3NC(=O)[C@@]12C | · | 1.31µM | 6.57µM | · | ·
CCN1CCN(C(CNC(=O)c2ccc3c(c2)OCO3)c2cccnc2)CC1 (stereo not drawn) | 20 | – | – | – | –
O=C(Nc1ccc(NC(=O)C2CCCCC2)nc1)c1ccco1 | 52 | – | – | – | 66
COc1ccc(Br)cc1/C=N/NC(=O)c1ccc2nc[nH]c2c1 | – | – | – | – | –
CN1CCN(C(=O)CN2C(=O)CC(C)(C)S(=O)(=O)c3ccccc32)CC1 | – | · | · | – | –
CC1CSc2nc3sc4c(c3c(=O)n21)CCCC4 (stereo not drawn) | 22 | – | – | – | –
COc1ccc(NC(=O)c2cccc3ccccc23)cc1 | 20 | – | ? | – | –
SMILES | Cycloheximide cs | Pf growth 48h | Pf growth 96h | NS1 function inh | Shiga inhibitor
COc1ccc(C(=O)NCCc2ccccc2)cc1OC | 28.1 | – | – | – | 44.0
COc1ccc(NS(=O)(=O)NC(=O)c2c(C)n(C)c3ccccc23)cc1 | 24 | – | – | – | –
O=C(N/N=C/c1cccs1)C(=O)Nc1cccc(Cl)c1 | 20.2 | – | – | · | 55.3
CCOc1cc(/C=N/Nc2nc(-c3cccs3)c(NC(C)=O)s2)ccc1O | 20 | ? | ? | – | –
COc1ccc(OC)c(-c2cc(C3CCN(c4ncccc4[N+](=O)[O-])CC3)[nH]n2)c1 | – | 8.28µM | 9.28µM | – | –
O=C(N/N=C/c1ccc(O)cc1)c1cc(C2CC2)[nH]n1 | – | – | – | – | –
COc1ccc(CNC(=O)COC(=O)CNC(=O)c2sc3ccccc3c2Cl)cc1OC | · | – | – | · | ·
O=C1NC(=Nc2ccccc2)S/C1=C\c1cccs1 | 44.6 | – | – | – | 89.4
Cc1ccccc1CNCCCSc1ncccn1 | – | – | – | – | –
O=C(Cc1ccc([N+](=O)[O-])cc1)OCc1ccc([N+](=O)[O-])cc1 | – | ? | – | – | –
Cc1occc1C(=O)Nc1ccccc1C(=O)O | 20.1 | – | – | – | –
c1cncc(-c2noc(-c3cccc4ccccc34)n2)c1 | 45 | – | · | – | 89
CCn1cc(/C=C(\NC(=O)c2ccc(OC)cc2)C(=O)N2CCN(C)CC2)c2ccccc21 | – | ? | 13µM | – | –
COc1ccc(NC(=O)CSc2nnc(-c3ccccc3)n2N)cc1 | – | – | – | – | –
Cc1cccn2c(=O)c(/C=C(\C#N)C(=O)NC3CCS(=O)(=O)C3)c(N3CCC(C(N)=O)CC3)nc12 (stereo not drawn) | – | – | – | – | –
CC(=O)/C(C#N)=C1\NC(=O)C(Cc2ccc(F)cc2)S1 (stereo not drawn) | – | ? | – | – | –
CC1(C)CC(=O)C/C(=N\NC(=O)C2CC2c2ccccc2)C1 (stereo not drawn) | – | – | – | · | 44
Cc1cc(Br)ccc1NC(=S)N1CCOCC1 | – | – | – | – | –
CS(=O)(=O)Nc1ccc(C2=NN(S(C)(=O)=O)C(c3ccccc3)C2)cc1 (stereo not drawn) | – | – | – | – | 41.8
COC(=O)c1c(N2C(=O)CC(Sc3ccccc3C(=O)O)C2=O)sc2c1CCCC2 (stereo not drawn) | – | – | ? | · | –
CCOC(=O)c1ccc(NC(=O)C2(c3ccc(OC)cc3)CCCC2)cc1 | – | 5.86µM | ? | – | –
Cc1ccc(CN2CCN(CC3CC4C=CC3C4)CC2)cc1 (stereo not drawn) | – | – | · | – | –
Cc1ccc(CC2SC(N=C(N)N)=NC2=O)cc1 (stereo not drawn) | – | – | – | – | –
CN(C(=O)COC(=O)CNC(=O)c1ccc2ccccc2c1)c1c(N)n(Cc2ccccc2)c(=O)[nH]c1=O | – | – | – | – | –
COc1cc(/C=C/c2cc(OC(C)=O)c3ccccc3n2)c(OC(C)=O)c([N+](=O)[O-])c1 | – | · | – | – | –
SMILES | Cycloheximide cs | Pf growth 48h | Pf growth 96h | NS1 function inh | Shiga inhibitor
CCCCNC(=S)N/N=C/c1sccc1C | – | ? | ? | · | –
O=C(O)c1ccc(OS(=O)(=O)c2ccc(Cl)s2)c(Cl)c1 | · | – | – | · | ·
CCc1nn(CC(=O)N(C)C2CCCCC2)c(=O)c2cc3cc(C)ccc3n12 | – | – | – | – | –
CCNc1nc2c(c(=O)n(Cc3ccccc3)c(=O)n2C)n1Cc1ccccc1 | – | 10.4µM | – | – | –
CCOC(=O)CC(=O)Nc1ccccc1C(=O)O | – | – | – | – | –
COc1ccc(NC(=O)NCc2ccccn2)cc1 | – | – | – | – | –
Cc1ccc(-n2c(SCC(=O)OC(C)C)nnc2-c2ccncc2)cc1 | – | ? | – | – | –
COc1cccc(N2CC(C(=O)NC3CCCCC3)CC2=O)c1 (stereo not drawn) | – | – | · | – | –
CN(CC(=O)NCc1cccc(F)c1)C(=O)c1ccco1 | – | – | – | – | –
Cc1nn(CCOc2ccccc2)c(=O)n1-c1ccc(F)cc1 | 32 | – | – | – | 62
CC(C)(C)C(=O)CC(=O)Nc1ccc(Cl)c(N)c1 | 47 | – | ? | – | 167
